Data on 46 molecules can be found in PubChem BioAssay (NCATS).

Structures are written as SMILES. Records with an inconclusive call do not appear. A call without a number means that no potency is given here. The source made the active and inactive calls. Unless noted, the call rests on the fitted dose curve; in most records, active means well fitted curve in the direction sought with a large enough effect; inconclusive means small, poorly fitted or top-dose-only effect, or another doubt; inactive means no such curve, though single readings can be large; an effect the other way counts as inactive or inconclusive.

The nature of test [1]: NS1 protein of Zika virus - qHTS assay to identify small molecule inhibitors in human HEK 293 cells (AID 1347053). Further: nearly all actives have a fitted effect of over 55% in size. Further: potency means the concentration at half of the fitted maximal effect. Summed up: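 TR-FRET signal from two anti-ZIKV NS1 antibodies quantified NS1 in HEK 293 cells 24 h after MR766 infection at MOI = 0.5; compounds were added 1 h before virus. Uninfected cells and infected cells defined the NS1 normalization range.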
Test [2] can be described thus: qHTS for Inhibitors of the Functional Ribonucleoprotein Complex (vRNP) of Lassa (LASV) Arenavirus: LASV Primary Screen - GLuc reporter signal (AID 1347082; calls by dose curve; tested in HEK293 reporter line; further: nearly all actives have a fitted effect of over 60% in size; further: potency means the concentration at half of the fitted maximal effect). On the technique in general: qHTS replaces the single test concentration by a dilution series.
Test [3] is described as follows: qHTS for Inhibitors of the Functional Ribonucleoprotein Complex (vRNP) of Lassa (LASV) Arenavirus: Viability assay - alamar blue signal for LASV Primary Screen (AID 1347083; calls by dose curve; tested in HEK293 reporter line; further: nearly all actives have a fitted effect of over 80% in size; further: potency means the concentration at half of the fitted maximal effect).
Test [4] deals with Tyrosine-protein phosphatase non-receptor type substrate 1 (Homo sapiens) + Leukocyte surface antigen CD47 (Homo sapiens) (UniProt P78324+Q08722). The test is described as follows: CD47-SIRPalpha protein protein interaction - Alpha assay qHTS validation (AID 1347059).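 Further: bead proximity luminescence from CD47 binding SIRPalpha after compound preincubation with SIRPalpha.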 An outline of the steps: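 AlphaScreen signal between CD47-His (12.5 nM) and biotin-SIRPalpha (25 nM) soluble extracellular domains, bead-captured via Ni-NTA and streptavidin. Compounds, in 7-point titrations, met SIRPalpha 30 min before CD47; PBS pH 7.4 with 0.05% IGEPAL.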
Tyrosine-protein phosphatase non-receptor type substrate 1 (Homo sapiens) + Leukocyte surface antigen CD47 (Homo sapiens), sequence (P78324 whole entry, looked up, the tested form may be a part): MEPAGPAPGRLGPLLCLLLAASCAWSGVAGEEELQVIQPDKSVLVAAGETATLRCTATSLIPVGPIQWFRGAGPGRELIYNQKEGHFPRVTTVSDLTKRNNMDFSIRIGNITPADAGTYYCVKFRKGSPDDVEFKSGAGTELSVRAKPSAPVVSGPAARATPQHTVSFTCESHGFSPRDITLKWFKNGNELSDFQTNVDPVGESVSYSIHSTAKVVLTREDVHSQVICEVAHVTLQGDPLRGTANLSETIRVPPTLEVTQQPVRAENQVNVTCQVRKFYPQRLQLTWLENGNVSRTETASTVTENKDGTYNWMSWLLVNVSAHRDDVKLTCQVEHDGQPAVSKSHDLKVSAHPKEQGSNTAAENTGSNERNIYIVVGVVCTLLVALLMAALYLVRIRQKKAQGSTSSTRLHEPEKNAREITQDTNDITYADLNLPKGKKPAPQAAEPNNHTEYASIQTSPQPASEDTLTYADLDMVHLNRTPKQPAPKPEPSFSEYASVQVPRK
Tyrosine-protein phosphatase non-receptor type substrate 1 (Homo sapiens) + Leukocyte surface antigen CD47 (Homo sapiens), sequence (Q08722 whole entry, looked up, the tested form may be a part): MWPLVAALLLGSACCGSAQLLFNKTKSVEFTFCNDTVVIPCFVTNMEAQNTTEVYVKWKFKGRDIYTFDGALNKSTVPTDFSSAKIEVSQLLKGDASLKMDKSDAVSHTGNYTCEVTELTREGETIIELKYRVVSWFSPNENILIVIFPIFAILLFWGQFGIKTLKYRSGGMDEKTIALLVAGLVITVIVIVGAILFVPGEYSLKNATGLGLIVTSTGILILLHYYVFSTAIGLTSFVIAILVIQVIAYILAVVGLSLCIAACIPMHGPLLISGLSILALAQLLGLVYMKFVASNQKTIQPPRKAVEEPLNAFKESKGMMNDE

For the molecule `CCCCC(CC)COC(=O)c1ccccc1C(=O)OCC(CC)CCCC` (centres undefined), the Potency result in test [1], in test [2] and in test [3] was “inactive” in each case.

Take `C1=C2CCCN[C@H]2[C@@H]2C[C@H]1[C@@H]1CCCCN1C2`: the Potency result in test [1], in test [2] and in test [3] was “inactive” in each case.

Take `Nc1ccc(Cl)cc1N`: the Potency result in test [1], in test [2] and in test [3] was “inactive” throughout.

For the molecule `CCC(=O)OC1CCC2C3CCC4=CC(=O)CC[C@@]4(C)C3CC[C@]12C` (some centres undefined), the Potency entry in test [1], in test [2] and in test [3] was “inactive” throughout.

Take `C[C@@H]1CC[C@H]2[C@@H](C)C(=O)O[C@@H]3O[C@@]4(C)CC[C@H]1[C@]32OO4`: the Potency result in test [1], in test [2] and in test [3] was “inactive” in each case.

Take `COC1=CC(C)=C[C@@H](C)[C@@H](O)[C@@H](C)CC(C)=CC=C[C@H](OC)[C@H]([C@@H](C)[C@@H](O)[C@H](C)[C@@]2(O)C[C@@H](O)[C@H](C)[C@@H](C(C)C)O2)OC1=O`: the results for the Potency in test [1], in test [2] and in test [3] were 0.0012 µM (active), 0.109 µM (active) and 0.0769 µM (active), respectively.

For the molecule `CCNC(=O)C[C@@H]1N=C(c2ccc(Cl)cc2)c2cc(OC)ccc2-n2c(C)nnc21`, the Potency result in test [1] is “inactive”. Further, in test [3], the Potency is 3.06 µM (active).

As for `Cc1cccc(-c2[nH]ncc2-c2ccc3ncccc3n2)n1`, in test [2], the Potency entry was “inactive”.

Regarding `COC[C@H]1OC(=O)c2coc3c2[C@@]1(C)C1=C(C3=O)[C@@H]2CC[C@H](O)[C@@]2(C)C[C@@H]1OC(C)=O`, the Potency result in test [2] was “inactive”.

For `Fc1cc(-c2cccc3ncc(-c4cnn(C5CCNCC5)c4)nc23)cc(F)c1CN1CCOCC1`, the Potency in test [2] was 24.3 µM (active).

In the case of `Cc1ccc(F)c(NC(=O)Nc2ccc(-c3cccc4[nH]nc(N)c34)cc2)c1`, the Potency entry in test [2] is “inactive”.

With `O=C(C1CC1)N1CC[C@@H](Cn2c(-c3ccc(-c4ccc5occc5c4)cc3)nc3cnccc32)C1`, in test [2], the Potency result is “inactive”.

Regarding `CC1=C[C@@H]2[C@@H]([C@@H](O)C[C@@]3(C)[C@H]2C[C@@H](C)[C@]3(O)C(=O)CO)[C@@]2(C)Cc3cnn(-c4ccccc4)c3C=C12`, the Potency entry in test [2] was “inactive”.

Consider `COc1nn(CSP(=S)(OC)OC)c(=O)s1`, for which the Potency entry in test [1] and in test [3] was “inactive” throughout.

As to `CCNC(=O)CC1N=C(c2ccc(Cl)cc2)c2cc(OC)ccc2-n2c(C)nnc21` (centres undefined), the Potency entry in test [1] was “inactive”. The Potency in test [3] is 7.69 µM (active).

For `C/C=C(/C)C(=O)O[C@H]1C(C)=C2[C@H]([C@@H]1OC(=O)CCCCCCC)[C@@](C)(OC(C)=O)C[C@H](OC(=O)CCC)[C@@]1(O)[C@H]2OC(=O)[C@@]1(C)O`, the Potency result in test [4] was “inactive”.

Consider `Cc1ccccc1-n1c(Cn2ncc3c(N)ncnc32)nc2cccc(C)c2c1=O`, for which the Potency result in test [1] is “inactive”. For the same molecule, the Potency in test [3] was 0.485 µM (active).

Take `Nc1cccc2c(N)cccc12`: the Potency result in test [2] was “inactive”.

Turning to `C=CCC1=C(C)C(OC(=O)C2C(C=C(C)C)C2(C)C)CC1=O` (centres undefined), the Potency result in test [1] and in test [3] was “inactive” throughout.

On to `CNCc1ccc(-c2[nH]c3cc(F)cc4c3c2CCNC4=O)cc1`, for which, in test [2], the Potency entry was “inactive”.

Consider `N#Cc1ccc(NC(=O)Nc2ccccc2Br)c2n[nH]nc12`, for which the Potency result in test [2] was “inactive”.

Consider `CC(C)Oc1cc(Nc2nc(N[C@@H](C)c3ccc(F)cn3)ncc2Cl)[nH]n1`, for which, in test [2], the Potency result is “inactive”.

As to `CCOc1ccn(-c2ccc(F)cc2)c(=O)c1C(=O)Nc1ccc(Oc2ccnc(N)c2Cl)c(F)c1`, in test [2], the Potency entry is “inactive”.

With `CC=C(C)C(=O)O[C@H]1C(C)=C2[C@@H]3OC(=O)[C@@](C)(O)[C@@]3(O)[C@@H](OC(=O)CCC)C[C@](C)(OC(C)=O)[C@@H]2[C@@H]1OC(=O)CCCCCCC`, the Potency was 0.332 µM (active) in test [1] and 0.769 µM (active) in test [3].

With `CC(C)(C)c1ccc(O)c(O)c1`, the Potency result in test [2] was “inactive”.

`NC(=O)c1c(OCc2c(F)cc(Br)cc2F)nsc1NC(=O)NCCCCN1CCCC1`: the Potency entry in test [2] is “inactive”.

As for `C=C[C@@H]1CN2CCC1C[C@H]2[C@H](O)c1ccnc2ccccc12` (some centres undefined), the Potency result in test [2] is “inactive”.

Take `O=S(=O)(N=Cc1c(O)ccc2ccccc12)c1cccs1`: the Potency result in test [2] was “inactive”.

On to `CCCCn1c(=O)n(Cc2ccccc2F)c(=O)c2[nH]c(Cc3ccc(NC(C)=O)cc3)nc21`, for which the Potency result in test [2] was “inactive”.

In the case of `COCC(=O)NCC=Cc1ccc2ncnc(Nc3ccc(Oc4ccc(C)nc4)c(C)c3)c2c1`, in test [2], the Potency is 43.2 µM (active).

For `[Cl][In]([Cl])[Cl]`, the Potency result in test [2] is “inactive”.

Regarding `CC(C)(O)C=CC(=O)[C@](C)(O)[C@H]1[C@H](O)C[C@]2(C)[C@@H]3CC=C4[C@@H](C=C(O)C(=O)C4(C)C)[C@]3(C)C(=O)C[C@@]12C`, the Potency in test [1] was 3.32 µM (active); in test [3], 3.06 µM (active).

`COc1cc2c(cc1O)CC[C@@H]1[C@@H]2CC[C@]2(C)[C@@H](O)CC[C@@H]12`: the Potency result in test [2] was “inactive”.

`CCOC(=O)c1c(C(C#N)=CN)c2ccc(Cl)c(Cl)c2n1C`: in test [1], the Potency entry was “inactive”. In addition, in test [3], the Potency is 10.9 µM (active).

As to `COc1cc2nccc(Oc3ccc(NC(=O)Nc4cc(C)on4)c(Cl)c3)c2cc1OC`, the Potency in test [2] is 34.3 µM (active).

Take `CC1=C(O)C(=O)C=C2C1=CC=C1[C@@]2(C)CC[C@@]2(C)[C@@H]3C[C@](C)(C(=O)O)CC[C@]3(C)CC[C@]12C`: the Potency was 2.96 µM (active) in test [1] and 19.3 µM (active) in test [3].

Regarding `Cc1ccnc(NS(=O)(=O)c2ccc(NC(=O)Nc3ccc(S(=O)(=O)Nc4nccc(C)n4)cc3)cc2)n1`, the Potency entry in test [2] was “inactive”.

`O=C(Nc1ccc(F)c(C(F)(F)F)c1)Nc1nnc(-c2ccncc2)s1`: the Potency result in test [2] is “inactive”.

Consider `C[C@@H]1CN(CC(=O)Nc2ccc3c(c2)Cc2cccc(-c4cc(=O)cc(N5CCOCC5)o4)c2S3)C[C@H](C)O1`, for which the Potency result in test [2] is “inactive”.

`COCCNCCCn1c(C(=O)CF)c(-c2ccc(C)cc2)c2c(N)ncnc21`: in test [2], the Potency result was “inactive”.

In the case of `COc1c(Cl)cc2c([nH]c3cnccc32)c1NC(=O)c1cccnc1C`, the Potency entry in test [2] was “inactive”.

Turning to `O=c1cc(N2CCOCC2)oc2c(-c3cccc4c3sc3ccccc34)cccc12`, the Potency entry in test [2] was “inactive”.

As to `CC(C)C(=O)Nc1ncc(-c2cc(C(F)F)nn2-c2c(Cl)cccc2Cl)s1`, in test [2], the Potency entry is “inactive”.

`Cn1c(NCCN(CCO)CCCc2ccc([N+](=O)[O-])cc2)cc(=O)n(C)c1=O`: the Potency result in test [2] was “inactive”.

On to `Cn1c(=O)n(-c2ccc(C(C)(C)C#N)cc2)c2c3cc(-c4cnc5ccccc5c4)ccc3ncc21`, for which the Potency was 0.0385 µM (active) in test [2] and 0.0343 µM (active) in test [3].

For the molecule `CC1=C(/C=C/C(C)=C/C=C/C(C)=C/C(=O)O)C(C)(C)CCC1`, the Potency result in test [2] and in test [3] was “inactive” each time.
